The text below walks through data of PubChem BioAssay (EPA / NIEHS).

Read-out in assay [1]: Matrix Metallopeptidase 1 (MMP1), MMP1 (gene 4312)
The experiment in a line: BSK_BE3C_MMP1: BioMAP Diversity Plus: BE3C Assay for Matrix Metallopeptidase 1 (MMP1) Biomarker Activity (AID 2283024). Conditions: primary human bronchial epithelial cells; actives raise or lower the signal. The gist of the method: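 Dose cells, wait 24 h, run MMP1 ELISA; cells are human bronchial epithelial primaries. Both increases and decreases relative to DMSO counted.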

Assay [2] is described as follows: BSK_3C_Vis: BioMAP Diversity Plus: 3C Assay for Morphology Visualization (AID 2283025).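 Also: fitted both ways so gain or loss versus DMSO counts.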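 As to AC50: light microscopy image of cell morphology used as background control.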 Conditions: primary human endothelial cells (HUVEC). The gist of the method: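 Endothelial cells from human umbilical vein were treated with test chemicals for 24 h and inspected by light microscopy for changes in cell conformation.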
Read-out in assay [3]: Pselectin, SELP (gene 6403)
The experiment in a line: BSK_4H_Pselectin: BioMAP Diversity Plus: 4H Assay for Pselectin Biomarker Activity (AID 2283026). Particulars: primary human endothelial cells (HUVEC); actives raise or lower the signal. The gist of the method: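 Human vascular endothelium from umbilical vein; P-selectin measured by ELISA at 24 h post-dose, with cytotoxicity checked by sulforhodamine B total-protein staining in parallel cultures (0.1% SRB after 10% TCA fixation, read at 560 nm).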

Assay [4] can be described thus: BSK_4H_SRB: Viability Assessment in the BioMAP Diversity Plus: 4H Assay (AID 2283027).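 Also: cells exposed to compound for 24 h before staining.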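 As to AC50: curves fitted both ways versus DMSO so AC50 may be loss or gain.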 Particulars: primary human endothelial cells (HUVEC). A digest of the protocol: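 Absorbance at 560 nm of SRB-stained total protein served as the viability read-out in confluent primary human umbilical vein endothelium 24 h after chemical treatment. Curves were fitted bidirectionally against DMSO as negative control.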

Assay [5] is described as follows: BSK_BE3C_SRB: Viability Assessment in the BioMAP Diversity Plus: BE3C Assay (AID 2283028). Conditions: primary human bronchial epithelial cells. A digest of the protocol: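 Cells (human bronchial epithelial, primary) are treated with chemicals, and after 24 h the parallel cultures are fixed in 10% TCA. These are then stained with 0.1% SRB and read at 560 nm. Gain or loss of signal is fitted relative to DMSO.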

Read-out in assay [6]: Thrombomodulin, THBD (gene 7056)
The experiment in a line: BSK_3C_Thrombomodulin: BioMAP Diversity Plus: 3C Assay for Thrombomodulin Biomarker Activity (AID 2283029). Conditions: primary human endothelial cells (HUVEC); actives raise or lower the signal. A digest of the protocol:
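Thrombomodulin ELISA, human primary HUVEC, 24 h post-dose; data fitted in both directions relative to DMSO.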

Read-out in assay [7]: Urokinase-type plasminogen activator receptor (uPAR), PLAUR (gene 5329)
The experiment in a line: BSK_4H_uPAR: BioMAP Diversity Plus: 4H Assay for Urokinase-type plasminogen activator receptor (uPAR) Biomarker Activity (AID 2283030). Conditions: primary human endothelial cells (HUVEC); actives raise or lower the signal. The gist of the method:
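Cell-surface uPAR ELISA signal, measured 24 h after dosing human umbilical vein endothelial cells, was analyzed with bidirectional fitting relative to DMSO. Parallel SRB staining of total protein tracked overt cytotoxicity.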

Read-out in assay [8]: Vascular endothelial growth factor receptor 2 (Homo sapiens) (UniProt P35968)
The experiment in a line: BSK_4H_VEGFRII: BioMAP Diversity Plus: 4H Assay for Vascular endothelial growth factor receptor 2 (VEGFR2) Biomarker Activity (AID 2283031). Particulars: primary human endothelial cells (HUVEC); actives raise or lower the signal. A digest of the protocol:
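ELISA read-out of VEGFRII in primary human umbilical vein endothelium, taken 24 h after chemical treatment. Responses are expressed relative to DMSO, with bidirectional fitting.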

Read-out in assay [9]: Human Leukocyte Antigen - DR isotype (HLADR), HLA-DRA (gene 3122)
The experiment in a line: BSK_BE3C_HLADR: BioMAP Diversity Plus: BE3C Assay for Human Leukocyte Antigen - DR isotype (HLADR) Biomarker Activity (AID 2283032). Conditions: primary human bronchial epithelial cells; actives raise or lower the signal. The gist of the method: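 Signal came from an ELISA for HLA-DR in human bronchial epithelial primary cells harvested 24 h after treatment; gain- and loss-of-signal fitting used DMSO controls as reference.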

Read-out in assay [10]: Vascular cell adhesion molecule 1 (VCAM1), VCAM1 (gene 7412)
The experiment in a line: BSK_4H_VCAM1: BioMAP Diversity Plus: 4H Assay for Vascular cell adhesion molecule 1 (VCAM1) Biomarker Activity (AID 2283033).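 As to outcome: cell-surface VCAM-1 protein measured by ELISA.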 Conditions: primary human endothelial cells (HUVEC); actives raise or lower the signal. The gist of the method: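 Endpoint derived from bidirectional fitting against DMSO controls of VCAM-1 ELISA signal in umbilical vein endothelial cells sampled at 24 h following treatment.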

Read-out in assay [11]: Interferon-gamma inducible Protein 10 (IP10), CXCL10 (gene 3627)
The experiment in a line: BSK_BE3C_IP10: BioMAP Diversity Plus: BE3C Assay for Interferon-gamma inducible Protein 10 (IP10) Biomarker Activity (AID 2283034). Particulars: primary human bronchial epithelial cells; actives raise or lower the signal. The gist of the method:
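Using primary human bronchial epithelial cultures, the assay captures IP-10 by ELISA one day (24 h) after exposure. Parallel SRB staining of total protein flags overt cytotoxicity. Fits run bidirectionally relative to DMSO.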

Read-out in assay [12]: Monokine induced gamma interferon (MIG), CXCL9 (gene 4283)
The experiment in a line: BSK_BE3C_MIG: BioMAP Diversity Plus: BE3C Assay for Monokine induced gamma interferon (MIG) Biomarker Activity (AID 2283035).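 Also: MIG protein measured by ELISA in BE3C cultures after 24 h of dosing.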 Conditions: primary human bronchial epithelial cells; actives raise or lower the signal. The gist of the method:
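MIG level was determined by ELISA after 24 h chemical treatment of primary human bronchial epithelial cells. Values were fitted bidirectionally with DMSO as the negative control and activity baseline.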

Read-out in assay [13]: Transforming growth factor beta 1 (TGFb1), TGFB1 (gene 7040)
The experiment in a line: BSK_BE3C_TGFb1: BioMAP Diversity Plus: BE3C Assay for Transforming growth factor beta 1 (TGFb1) Biomarker Activity (AID 2283036;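 also: TGF-b1 protein level measured by ELISA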). Conditions: primary human bronchial epithelial cells; actives raise or lower the signal. A digest of the protocol:
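In this human primary bronchial epithelial system, an ELISA quantified TGF-b1 one day after dosing. Endpoint changes in either direction were fitted relative to DMSO.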

Read-out in assay [14]: Plasminogen activator inhibitor-1 (PAI1), SERPINE1 (gene 5054)
The experiment in a line: BSK_BE3C_PAI1: BioMAP Diversity Plus: BE3C Assay for Plasminogen activator inhibitor-1 (PAI1) Biomarker Activity (AID 2283037). Particulars: primary human bronchial epithelial cells; actives raise or lower the signal. The gist of the method: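 PAI-1 biomarker levels in treated human bronchial epithelial cells are determined by ELISA at 24 h. Both increases and decreases relative to DMSO are fitted.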

Read-out in assay [15]: urokinase plasminogen activator (uPA), PLAU (gene 5328)
The experiment in a line: BSK_BE3C_uPA: BioMAP Diversity Plus: BE3C Assay for urokinase plasminogen activator (uPA) Biomarker Activity (AID 2283038).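 Also: uPA protein level quantified by ELISA in cell cultures; uPA read one day after compound addition.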 Conditions: primary human bronchial epithelial cells; actives raise or lower the signal. The gist of the method:
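Bronchial epithelial cells (human, primary); chemical 24 h; uPA by ELISA; bidirectional fit vs DMSO. SRB (0.1%, after 10% TCA fixation, 560 nm) in parallel cultures for cytotoxicity.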

Read-out in assay [16]: Urokinase-type plasminogen activator receptor (uPAR), PLAUR (gene 5329)
The experiment in a line: BSK_BE3C_uPAR: BioMAP Diversity Plus: BE3C Assay for Urokinase-type plasminogen activator receptor (uPAR) Biomarker Activity (AID 2283039).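 Also: cells exposed to compound for one day before measurement.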 Particulars: primary human bronchial epithelial cells; actives raise or lower the signal. The gist of the method: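 A uPAR ELISA serves as the readout, taken 24 h after treating primary human bronchial epithelial cells. Responses in either direction are fitted against DMSO, which defines baseline activity.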

Read-out in assay [17]: Interleukin-6 (IL6), IL6 (gene 3569)
The experiment in a line: BSK_CASM3C_IL6: BioMAP Diversity Plus: CASM3C Assay for Interleukin-6 (IL6) Biomarker Activity for (AID 2283040). Particulars: primary human coronary artery smooth muscle cells; actives raise or lower the signal.

Read-out in assay [18]: Tissue plasminogen activator (tPA), PLAT (gene 5327)
The experiment in a line: BSK_BE3C_tPA: BioMAP Diversity Plus: BE3C Assay for Tissue plasminogen activator (tPA) Biomarker Activity (AID 2283041).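 As to outcome: tPA level quantified by ELISA one day after compound addition.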 Conditions: primary human bronchial epithelial cells; actives raise or lower the signal. A digest of the protocol: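 Bidirectional curve fitting relative to DMSO defined activity, with tPA detected by ELISA in chemically treated human bronchial epithelial primary cells at 24 hours.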

Read-out in assay [19]: Interleukin-8 (IL8), CXCL8 (gene 3576)
The experiment in a line: BSK_CASM3C_IL8: BioMAP Diversity Plus: CASM3C Assay for Interleukin-8 (IL8) Biomarker Activity (AID 2283042).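 Also: IL-8 protein level quantified by ELISA.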 Conditions: primary human coronary artery smooth muscle cells; actives raise or lower the signal.

Read-out in assay [20]: Human Leukocyte Antigen - DR isotype (HLADR), HLA-DRA (gene 3122)
The experiment in a line: BSK_CASM3C_HLADR: BioMAP Diversity Plus: CASM3C Assay for Human Leukocyte Antigen - DR isotype (HLADR) Biomarker Activity (AID 2283043).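 Also: cell-surface HLA-DR protein level quantified by ELISA.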 Conditions: primary human coronary artery smooth muscle cells; actives raise or lower the signal.

Structures are written as SMILES. Calls of active or inactive are those of the source. The calls were made as follows: active = hit-call score of the fitted dose curve at least 0.9, where 1 is the maximum; inactive = score below 0.9.

The term AC50 denotes the midpoint of the concentration-response curve, whichever way the signal moves. As to `COP(=S)(OC)Oc1ccc(Sc2ccc(OP(=S)(OC)OC)cc2)cc1`, the result in [1], in assay [5], in assay [6], in assay [7], in assay [8] and in assay [12] was inactive. The result in [13], in assay [14], in assay [15], in assay [16], in [17] and in assay [19] was inactive. Besides, in assay [20], the outcome was inactive. Also, the AC50 is 13.6 µM (active) in [2]; 14.5 µM (active) in assay [3]; 9.79 µM (active) in assay [4]; 8.14 µM (active) in assay [9]; 30.2 µM (active) in assay [10]; 18.2 µM (active) in assay [11]. For the same molecule, the AC50 in [18] was 10 µM (active).
For the molecule `Cn1sc(Cl)cc1=O`, the outcome in [1], in assay [2], in assay [4], in assay [5], in assay [6] and in assay [7] was inactive. The outcome in assay [8], in [9], in [11], in assay [12], in assay [13] and in assay [14] was inactive. In addition, the result in assay [15], in [16], in assay [18], in [19] and in [20] was inactive. In addition, the concentration at half-maximal activity (AC50) was 9.68 µM (active) in [3], 20 µM (active) in assay [10] and 20 µM (active) in assay [17].
As for `C[C@]12CCC(=O)C[C@@H]1CC[C@@H]1[C@@H]2CC[C@]2(C)[C@@H](O)CC[C@@H]12`, the outcome in [1], in [2], in [3], in assay [4], in [5] and in assay [6] was inactive. Moreover, the result in assay [8], in assay [9], in assay [10], in assay [11], in [12] and in [13] was inactive. Further, the result in [14], in assay [15], in assay [16], in assay [17], in assay [18] and in assay [19] was inactive. For the same molecule, the result in assay [20] was inactive.
As for `O=S(=O)(c1ccc(Cl)cc1)c1ccc(Cl)cc1`, the result in assay [1], in assay [2], in assay [3], in [4], in [5] and in assay [6] was inactive. For the same molecule, the result in assay [8], in assay [9], in assay [10], in assay [11], in assay [12] and in assay [13] was inactive. In addition, the result in [14], in assay [15], in [16], in assay [17], in assay [19] and in assay [20] was inactive.
Turning to `CC12CC1(C)C(=O)N(c1cc(Cl)cc(Cl)c1)C2=O` (stereo unspecified), the result in [1], in [2], in [3], in assay [4], in [6] and in [7] was inactive. In addition, the outcome in assay [8], in [9], in assay [10], in [11], in assay [12] and in assay [13] was inactive. Further, the outcome in assay [14], in assay [15], in assay [16], in assay [17], in assay [18] and in assay [19] was inactive. Further, the result in assay [20] was inactive.
